Results published in ChEMBL document CHEMBL3988442, “University of Dundee, Small-Polar-MMV Screening Library” (2021).

Columns and labels:
[1] = target: T1, Aspartate--tRNA(Asp/Asn) ligase (Mycobacterium tuberculosis (strain ATCC 25618 / H37Rv)) (UniProt P9WFW3); experiment: Assay for Asp RNA synthetase-1 from Mycobacterium tuberculosis; format: functional; parameters: scale not given: direction of the effect not stated beside the values; settings: 30 µM; further: in the data most compounds retested in dose-response had high values
T1 sequence (whole entry): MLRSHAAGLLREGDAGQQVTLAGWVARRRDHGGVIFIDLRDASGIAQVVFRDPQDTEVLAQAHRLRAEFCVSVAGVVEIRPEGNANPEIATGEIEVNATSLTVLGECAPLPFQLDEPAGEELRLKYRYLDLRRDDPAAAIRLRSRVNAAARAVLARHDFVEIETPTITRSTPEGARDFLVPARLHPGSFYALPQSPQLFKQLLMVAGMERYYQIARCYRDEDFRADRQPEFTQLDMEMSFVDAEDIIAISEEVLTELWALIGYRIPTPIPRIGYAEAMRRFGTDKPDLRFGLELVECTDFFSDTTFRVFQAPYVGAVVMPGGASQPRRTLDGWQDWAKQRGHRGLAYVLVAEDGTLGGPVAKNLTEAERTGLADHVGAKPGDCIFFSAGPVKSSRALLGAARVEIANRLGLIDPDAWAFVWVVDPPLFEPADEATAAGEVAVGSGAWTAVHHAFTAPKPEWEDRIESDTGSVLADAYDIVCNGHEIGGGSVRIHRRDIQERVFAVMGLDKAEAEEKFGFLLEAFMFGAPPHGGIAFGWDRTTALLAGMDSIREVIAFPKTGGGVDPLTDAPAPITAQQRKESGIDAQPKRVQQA

[2] = target: Shiga toxin 2 (Escherichia coli O157:H7) (UniProt P09385+P09386); experiment: E. coli 0.157:H7 Shiga Toxin SOP - stx2 screening assay; format: functional; parameters: scale not given: direction of the effect not stated beside the values; settings: 30 µM

Cc1ccc(F)c(-n2nnc(C(=O)O)c2-c2ccncc2)c1
Percent Effect [1]: 6.35%
Percent Effect [2]: -7.89%

O=C(C1CCC1)N1CCN(c2snc3ccccc23)CC1
Percent Effect [1]: 2.29%
Percent Effect [2]: 10.4%

CC(C)N(C)C(=O)C1=NOC2(CCN(C(=O)c3ccncc3)C2)C1 (stereo not given)
Percent Effect [1]: -1.05%
Percent Effect [2]: -7.21%

O=C(NCCNc1ncccn1)C1CCN(CC(F)(F)F)CC1
Percent Effect [1]: 2.17%
Percent Effect [2]: 21.6%

Cc1[nH]ccc1C(=O)N1CCCC(c2nccn2Cc2cscn2)C1 (stereo not given)
Percent Effect [1]: -2.28%
Percent Effect [2]: 4.58%

CCCS(=O)(=O)NCC1CCOc2ccccc2C1 (stereo not given)
Percent Effect [1]: 0.416%
Percent Effect [2]: -40%

CN(C)c1ccccc1C(=O)N1C[C@@H](CN2CCOCC2)[C@@H](CO)C1
Percent Effect [1]: -3.28%
Percent Effect [2]: 10.2%

CCCc1noc(CCC(=O)NC(C)c2nnc3n2CCCCC3)n1 (stereo not given)
Percent Effect [1]: -4.13%
Percent Effect [2]: -15.1%

CCNC(=O)[C@@H]1C[C@H](NC(=O)c2cncnc2C)CN1CCCSC
Percent Effect [1]: -2.78%
Percent Effect [2]: -8.54%

Cc1nn(C)c(C)c1C1CCCN1Cc1nc(C2CC2)no1 (stereo not given)
Percent Effect [1]: -10.2%
Percent Effect [2]: -15.8%

CNS(=O)(=O)c1ccc(C(=O)N2CCCC2c2ccccc2)o1 (stereo not given)
Percent Effect [1]: -0.871%
Percent Effect [2]: 34%

COc1ccc(CNC2CCCN(Cc3noc(C)n3)C2)cc1F (stereo not given)
Percent Effect [1]: 1.37%
Percent Effect [2]: 6.55%

Cn1cc(C(=O)NCc2cn3c(n2)CN(Cc2ccccn2)CC3)cn1
Percent Effect [1]: 6.41%
Percent Effect [2]: -42%

Cc1cccc(OCCC(=O)N2CCCN(CC(N)=O)CC2)c1C
Percent Effect [1]: -0.457%
Percent Effect [2]: 1.67%

Cc1nn(C)c(N(C)C)c1CNCCNS(C)(=O)=O
Percent Effect [1]: -4.66%
Percent Effect [2]: 17.7%

CC(c1cccc(S(N)(=O)=O)c1)N(C)CCOc1ccccc1 (stereo not given)
Percent Effect [1]: 0.185%
Percent Effect [2]: -29.3%

CN(Cc1ccccn1)C1CC2(CCN(Cc3cccnc3)CC2)C1
Percent Effect [1]: -2.75%
Percent Effect [2]: -14.8%

Fc1ccc(CN2CCO[C@H]3[C@H](OCC4CC4)CC[C@@H]32)cc1
Percent Effect [1]: -1.08%
Percent Effect [2]: 3.83%

CS(=O)(=O)NCC1CCCCN1C(=O)Nc1cccnc1N1CCCC1 (stereo not given)
Percent Effect [1]: -2.73%
Percent Effect [2]: 4.39%

CC(C)OCCOCc1cccc(NC(=O)NCc2ccncc2)c1
Percent Effect [1]: 13%
Percent Effect [2]: -69.6%
